{"source": "PubChem BioAssay AID686978", "about": "(National Center for Advancing Translational Sciences (NCATS), 2013)", "note": "In all, about 420,000 compounds went through this assay and about 64,000 (15%) were called active. Not shown: some 27% with an inconclusive outcome. Calls come from the whole dose curve; as a rule, active = well fitted inhibition curve with a large enough effect; inconclusive = small, poorly fitted or top-dose-only effect; inactive = flat fitted curve, though single readings scatter. A selection follows. Where a call stands in place of a potency, no number is given. Potency is the fitted concentration of half-maximal effect."}
{"experiment": "qHTS for Inhibitors of human tyrosyl-DNA phosphodiesterase 1 (TDP1): qHTS in cells in absence of CPT; note: nearly all actives have a fitted effect of over 55% in size", "details": "DT40 Tdp1-/- hTDP1 cells, no CPT, ATP luminescence, 48 h; activity change, negative = growth inhibition: at 46.2 µM (top of the series)", "from_the_text": "Human tyrosyl-DNA phosphodiesterase 1 (TDP1) is a novel repair gene, and we propose to use it as a new target for anticancer drug development. TDP1 is not an essential protein, but under treatment with topoisomerase I poison (camptothecin: CPT), TDP1 works as a critical factor for cell survival. To directly identify novel TDP1 inhibitors active in a cellular environment, we have knocked-out the Tdp1 gene in chicken DT40 cells (Tdp1-/-) and generated a complemented counterpart cells that contains a stable transfection of the human TDP1 gene (Tdp1-/-;hTDP1 cells). For the primary screen, Tdp1-/-;hTDP1 cells will be exposed to small molecules in the presence or absence of CPT, and their growth kinetics will be evaluated after 48 hours by measuring ATP activity. […] The hit compounds will then be evaluated in the presence or absence of CPT using Tdp1-/- cells. […] In tertiary assays, biochemical gel-based assays will be used to assess whether the hit compounds specifically target TDP1.\nTo this end, we have screened this cell line against the MLSMR in two primary screens. In one screen we add CPT and in the other we screen in the absence of CPT; this AID represents the screen where CPT was absent.\nNIH Chemical Genomics Center [NCGC]\nNIH Molecular Libraries Probe Centers Network [MLPCN]\nAssay Submitter (PI): Yves Pommier, NCI\nDT40-hTDP1 cells without 20 nM Camptothecin (add 20 microL of DMSO in 1 L of cell culture medium) were dispensed at 400 cells/5microL/well in tissue culture treated 1536-well white wall/solid bottom assay plates (Greiner Bio-One North America, NC, U.S.A.) using a Multidrop Combi 8 channel dispenser (Thermo Fisher, Waltham, MA, USA). 23 nL compounds and controls were transferred using the pin tool (Kalypsys, San Diego, CA, USA) to the assay plates. The assay plates were then incubated at 37 masculineC for a minimum 48 hr. Three microL of Cell Titer Glo solution was added to the plates and incubated at RT in dark for 30 min. Luminescence was read using ViewLux (Perkin Elmer) with 1 sec exposure slow speed, high gain and 2x binning."}
{"smiles": "Cc1nnc(CN(C)Cc2cn[nH]c2-c2ccc(-c3ccccc3)cc2)o1", "Potency": "inactive"}
{"smiles": "Nc1ncnc(Nc2cccc(Cl)c2Cl)n1", "Potency": "inactive"}
{"smiles": "CCOc1cccc2cc(-c3cn4c(n3)sc3cc(C)ccc34)c(=O)oc12", "Potency": "inactive"}
{"smiles": "COc1ccccc1OCCCn1c(-c2ccc(Cl)cc2)nc2ccccc2c1=O", "Potency": "inactive"}
{"smiles": "CC(Oc1ccc2ccccc2c1)C(=O)NNC(=S)NC(=O)c1ccco1", "note": "(stereo not drawn)", "Potency": "16.4 µM (active)"}
{"smiles": "Cc1ccc(N2CCN(C(=O)CCc3c(C)nc4c(c3C)c(=O)n(C)c(=O)n4C)CC2)c(C)c1", "Potency": "inactive"}
{"smiles": "CCOc1ccc(C(=O)COC(=O)c2ccc(-n3cnnn3)cc2)cc1", "Potency": "inactive"}
{"smiles": "CC(C)CN(C(=O)CSc1ncnc2sccc12)C1CCS(=O)(=O)C1", "note": "(stereo not drawn)", "Potency": "inactive"}
{"smiles": "Cc1c(CN2CCCC(C(=O)c3cccc(Cl)c3)C2)c(=O)n(-c2ccccc2)n1C", "note": "(stereo not drawn)", "Potency": "inactive"}
{"smiles": "CCc1ccc2ncc3c(-c4ccc(C)cc4)nn(CC(=O)NCc4ccccc4)c3c2c1", "Potency": "inactive"}
{"smiles": "CCOc1ccc2c(=O)c(-c3ccc4c(c3)OCCCO4)c(C)oc2c1", "Potency": "13 µM (active)"}
{"smiles": "N#Cc1ccc(CN2CCN(CC(=O)Nc3ccccc3C(=O)NC3CC3)CC2)cc1", "Potency": "inactive"}
{"smiles": "CSCCC(NC(=O)COc1ccccc1)C(=O)OCCOc1ccc(F)cc1", "note": "(stereo not drawn)", "Potency": "inactive"}
{"smiles": "CCOC(=O)C1CCN(C(=O)CN2C(=O)c3cccnc3Oc3ccc(C)cc32)CC1", "Potency": "inactive"}
{"smiles": "C=CCNc1nc(N)c([N+](=O)[O-])c(NC2CCCCC2)n1", "Potency": "inactive"}
{"smiles": "COc1ccc(S(=O)(=O)n2cnc3ccccc32)c(C)c1", "Potency": "10.3 µM (active)"}
{"smiles": "Cc1ccc(O)c(NC(=O)c2cc(-c3ccco3)on2)c1", "Potency": "inactive"}
{"smiles": "O=S(=O)(N/N=C\\c1cccn1-c1ccccc1)c1ccc2ccccc2c1", "Potency": "inactive"}
{"smiles": "Cc1ccc(S(=O)(=O)N2CCN(C(=O)N3CCOCC3)CC2)c(C)c1", "Potency": "inactive"}
{"smiles": "O=C(c1ccc(N2CCOCC2)c([N+](=O)[O-])c1)N1CCN(S(=O)(=O)c2cccs2)CC1", "Potency": "16.4 µM (active)"}
{"smiles": "COC(=O)c1cc(=O)n(-c2c(Cl)cc(C(F)(F)F)cc2Cl)[nH]1", "Potency": "inactive"}
{"smiles": "CN(CC(=O)NCCc1ccccn1)S(=O)(=O)c1ccc(Cl)cc1", "Potency": "inactive"}
{"smiles": "CC(C)c1ccc(NC(=O)CCN2C(=O)c3ccc([N+](=O)[O-])cc3C2=O)cc1", "Potency": "inactive"}
{"smiles": "COc1ccc(Cc2nc3ccc(C(=O)N4CCC(N(C)C)C4)cc3o2)cc1", "note": "(stereo not drawn)", "Potency": "inactive"}
{"smiles": "O=C(O[C@H]1[C@H](Cc2ccccc2)NS(=O)(=O)[C@H]2C[C@@H]3C=C[C@]12O3)c1ccc([N+](=O)[O-])cc1", "Potency": "inactive"}
{"smiles": "Cn1cnc(S(=O)(=O)Nc2ccc3c(c2)OCCO3)c1", "Potency": "inactive"}
{"smiles": "Cc1ccc(OCC(=O)Nn2cnc3ccccc32)cc1", "Potency": "inactive"}
{"smiles": "Cc1ccn2cc(-c3nonc3C)cc2c1", "Potency": "inactive"}
{"smiles": "O=C(Nc1ccc(Cl)c(Cl)c1)N1CC=C(c2ccccc2)CC1", "Potency": "20.6 µM (active)"}
{"smiles": "CCCC(=O)NC(Nc1ccccc1OC)C(Cl)(Cl)Cl", "note": "(stereo not drawn)", "Potency": "inactive"}
{"smiles": "O=C(N[C@@H]1C/C=C\\C[C@@H](CC(=O)N(CCO)Cc2ccccc2)C(=O)N[C@H](Cc2ccccc2)COC1=O)OCC1c2ccccc2-c2ccccc21", "Potency": "4.61 µM (active)"}
{"smiles": "O=C(COC(=O)c1c2c(nc3ccccc13)/C(=C\\c1cccs1)CCC2)Nc1ccccc1Cl", "Potency": "13 µM (active)"}
{"smiles": "O=C(O)c1cc([N+](=O)[O-])c(Nc2cccc3ccccc23)c([N+](=O)[O-])c1", "Potency": "inactive"}
{"smiles": "OC(CNCc1ccc2c(c1)OCO2)COc1ccccc1", "note": "(stereo not drawn)", "Potency": "inactive"}
{"smiles": "Cc1nc2cc(S(=O)(=O)C(F)(F)F)ccc2s1", "Potency": "inactive"}
{"smiles": "COCCCNC(=O)CSc1nc2ccc(N3CCOCC3)cc2c(=O)n1CCc1ccccc1", "Potency": "inactive"}
{"smiles": "CCOc1ccc(C(=O)NC2CCN(C(=O)Nc3ccccc3OC)CC2)cc1", "Potency": "inactive"}
{"smiles": "COc1cc(Cl)c(S(=O)(=O)n2cnc(C)c2)cc1Cl", "Potency": "inactive"}
{"smiles": "O=C(O)c1ccc(/C=N/NC(=S)NCc2ccccc2)cc1", "Potency": "inactive"}
{"smiles": "COC(=O)[C@]1(Cc2ccccc2)N[C@H](CN(C)S(=O)(=O)c2ccc(OC(F)(F)F)cc2)[C@@H]2C(=O)N(C)C(=O)[C@@H]21", "Potency": "23.1 µM (active)"}
{"smiles": "CCCC(C(=O)NC1CCCC1)N(C(=O)Cn1nnc(-c2ccc(C)o2)n1)c1cccc(O)c1", "note": "(stereo not drawn)", "Potency": "inactive"}
{"smiles": "Nc1ccc(C(=O)OCC(=O)NC2CCS(=O)(=O)C2)cc1[N+](=O)[O-]", "note": "(stereo not drawn)", "Potency": "inactive"}
{"smiles": "CCCCOC(=O)Nc1nnc(CC(=O)NCc2ccccc2)s1", "Potency": "inactive"}
{"smiles": "COc1ccc(/C=N/n2c(C)cc(C)cc2=O)cc1", "Potency": "inactive"}
{"smiles": "O=C(NNC(=O)c1cccnc1)Nc1ccccc1", "Potency": "inactive"}
{"smiles": "O=C(NNc1c2ccccc2nc2ccccc12)c1cc2ccccc2cc1O", "Potency": "18.4 µM (active)"}
{"smiles": "Nc1c(-c2ccc(F)cc2)cnn1C1CCS(=O)(=O)C1", "note": "(stereo not drawn)", "Potency": "inactive"}
{"smiles": "C=CCNc1nc(C)nc(OC)n1", "Potency": "inactive"}
{"smiles": "CCOc1ccc(NC(=O)CN(C)C(=O)CSc2ccccc2)cc1OCC", "Potency": "inactive"}
{"smiles": "Cn1c(=O)c(Sc2ccc(Cl)cc2)c(O)c2ccccc21", "Potency": "inactive"}
{"smiles": "COc1ccccc1CN1CCN(Cc2cc(OC)c(OC)cc2OC)CC1", "Potency": "inactive"}
{"smiles": "CC(C)(C)C(=O)c1c(N)[nH]c(C(=O)c2ccccc2)c1-c1ccc(F)cc1", "Potency": "inactive"}
{"smiles": "CN1C(C(=O)NCC2CC2)CC2Cn3c(nc4ccccc43)C21", "note": "(stereo not drawn)", "Potency": "inactive"}
{"smiles": "CCOC(=O)N1CCN(C(=O)Cn2cnc3ccccc3c2=O)CC1", "Potency": "inactive"}
{"smiles": "COc1ccc(CCNC(=O)CCCCn2c(=O)c3ccccc3n(Cc3ccccc3)c2=O)cc1OC", "Potency": "20.6 µM (active)"}
{"smiles": "CC(C)CC(NS(=O)(=O)c1ccc2c(c1)oc(=O)n2C)C(=O)NCc1ccccc1Cl", "note": "(stereo not drawn)", "Potency": "inactive"}
{"smiles": "CCCn1nnnc1NCc1ccc(OC)cc1", "Potency": "inactive"}
{"smiles": "Cc1ccc(CN(C)C[C@@H]2OCc3cnnn3CCCC(=O)N([C@@H](C)CO)C[C@H]2C)cc1", "Potency": "inactive"}
{"smiles": "CCOc1cc2[nH]c(=S)n(Cc3ccc(C(=O)N4CCN(C)CC4)cc3)c(=O)c2cc1OCC", "Potency": "16.4 µM (active)"}
{"smiles": "COC(=O)c1ccc(NC(=O)CSc2nncc3ccc(OC)c(OC)c23)cc1", "Potency": "inactive"}
{"smiles": "CCOCCCNC(=O)C(NC(=O)CNC(=O)c1ccccc1)c1ccc(OC)cc1", "note": "(stereo not drawn)", "Potency": "inactive"}
{"smiles": "Cc1ccc(O)c(NC(=O)COc2cc(C)ccc2C)c1", "Potency": "inactive"}
{"smiles": "Cc1ccc(S(=O)(=O)N(NC2=NS(=O)(=O)c3ccccc32)C(=O)c2ccccc2)cc1", "Potency": "inactive"}
{"smiles": "CC(C)[C@H](NC(=O)OCc1ccccc1)C(=O)OCc1ccccc1", "Potency": "inactive"}
{"smiles": "CCN1CCN(C(=O)c2ccc(CN(c3ccc(C)c(C)c3)S(C)(=O)=O)cc2)CC1", "Potency": "inactive"}
{"smiles": "CC(C)C(=O)Nc1ccc2c3c(cccc13)CC2", "Potency": "inactive"}
{"smiles": "O=C(Nc1ncc([N+](=O)[O-])s1)C1COc2ccccc2O1", "note": "(stereo not drawn)", "Potency": "18.4 µM (active)"}
{"smiles": "Cc1cc(C)c(C)c(S(=O)(=O)N[C@@H](C)C(=O)OC(C)C(=O)NC(N)=O)c1C", "note": "(stereo partly drawn)", "Potency": "inactive"}
